Experimental findings from PubChem BioAssay (NCI) are described below.

A short description of experiment [1]: NCI Yeast Anticancer Drug Screen. Data for the rad50 strain (AID 155).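 Note: 0% = growth of vehicle-only cultures of the same strain.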 Particulars: S. cerevisiae rad50 strain growth inhibition, active compounds read high. The method, boiled down:
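Cells are treated with compound, grown, and their growth is then scored against vehicle-only cultures of the same repair-deficient yeast strain.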

A short description of experiment [2]: NCI Yeast Anticancer Drug Screen. Data for the mec2-1 strain (AID 157). The conditions noted are these: S. cerevisiae mec2-1 strain, active compounds read high. The method, boiled down: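 Mutant yeast (mec2-1) grown with compound; growth inhibition relative to vehicle control reported.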
The nature of experiment [3]: NCI Yeast Anticancer Drug Screen. Data for the sgs1 mgt1 strain (AID 161).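 Note: 0% = growth of cultures given vehicle only.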 Particulars: S. cerevisiae sgs1 mgt1 strain, active compounds read high. Put shortly:
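Yeast cells carrying a defined DNA-repair defect were exposed to test compounds. Growth inhibition was measured relative to vehicle-treated controls.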

The nature of experiment [4]: NCI Yeast Anticancer Drug Screen. Data for the cln2 rad14 strain (AID 165).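 Note: 0% = growth equal to vehicle treated cultures.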 Particulars: S. cerevisiae cln2 rad14 strain, active compounds read high. The method, boiled down:
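Readout is yeast growth inhibition versus vehicle-treated controls, using a strain with cln2 and rad14 alterations exposed to compound.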

The nature of experiment [5]: NCI Yeast Anticancer Drug Screen. Data for the bub3 strain (AID 167). The conditions noted are these: S. cerevisiae bub3 mutant strain, active compounds read high. The method, boiled down: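 Part of a panel of yeast mutants defective in DNA damage repair or cell cycle regulation. Each strain is grown with compound, and inhibition is calculated relative to solvent-treated cultures.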

The nature of experiment [6]: NCI Yeast Anticancer Drug Screen. Data for the mlh1 rad18 strain (AID 175). Particulars: S. cerevisiae mlh1 rad18 strain growth inhibition, active compounds read high. The method, boiled down:
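Genetically defined yeast (DNA repair-deficient) exposed to compounds; growth inhibition determined relative to vehicle.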

Where [7] appears, read: at 5.0 µM (retest, dose inferred, filed as 0.5).
Setting [8] is: at 50.0 µM (retest, dose inferred, filed as 5.0).

The panel holds about 79,000 compounds, 15% with a hit somewhere; the sample as a whole holds those more often. Values without a mark were called inactive. Activity calls are given as the source filed them. Cut-off read from the data, not from the text of the source: active = growth inhibition above about 70%; inactive = the rest.

Turning to `CC(=O)CC(=O)Nc1c(C)[c]([Hg][O]C(C)=O)c(C)[c]([Hg][O]C(C)=O)[c]1[Hg][O]C(C)=O`, the growth inhibition in experiment [1] (setting [7]) is 60%; in experiment [1] (setting [8]) it was 93% (active); in experiment [1] (at 50.0 µM) it was 90.8% (active); in experiment [2] (setting [7]) it was 99% (active); in experiment [2] (setting [8]), 94% (active); in experiment [2] (at 50.0 µM), 92.6% (active). The growth inhibition in experiment [3] (setting [7]) was 57%; in experiment [3] (setting [8]), 94% (active); in experiment [3] (at 50.0 µM) it was 92.8% (active); in experiment [4] (setting [7]), 33%; in experiment [4] (setting [8]), 93% (active); in experiment [4] (at 50.0 µM) it was 88% (active). Also, the growth inhibition in experiment [5] (setting [7]) was 99% (active); in experiment [5] (setting [8]), 94% (active); in experiment [5] (at 50.0 µM), 92.2% (active); in experiment [6] (setting [7]) it was 85% (active); in experiment [6] (setting [8]), 93% (active); in experiment [6] (at 50.0 µM), 90% (active).

In the case of `COc1ccc(CC2C(=O)NC(C)C(=O)N(C)C3C(=O)N(C)C(Cc4ccc(O)c(c4)Oc4ccc(cc4)C3O)C(=O)NC(C)C(=O)NC(C)C(=O)N2C)cc1` (stereo not drawn) (tested in a mixture with another compound), the growth inhibition in experiment [1] (setting [7]) is 31%; in experiment [1] (setting [8]) it was 99% (active); in experiment [1] (at 50.0 µM) it was 83.2% (active); in experiment [2] (setting [7]), 28%; in experiment [2] (setting [8]) it was 100% (active); in experiment [2] (at 50.0 µM), 78% (active). Also, the growth inhibition is 37% in experiment [3] (setting [7]); 99% (active) in experiment [3] (setting [8]); 86.3% (active) in experiment [3] (at 50.0 µM); 41% in experiment [4] (setting [7]); 98% (active) in experiment [4] (setting [8]); 78.5% (active) in experiment [4] (at 50.0 µM). The growth inhibition in experiment [5] (setting [7]) was 34%; in experiment [5] (setting [8]), 99% (active); in experiment [5] (at 50.0 µM) it was 83.3% (active); in experiment [6] (setting [7]) it was 32%; in experiment [6] (setting [8]) it was 98% (active); in experiment [6] (at 50.0 µM), 69.3%.

Consider `CC(C)CC(C)(c1ccc(O)cc1)c1ccc(O)cc1`, for which the growth inhibition was 81% (active) in experiment [1] (setting [7]); 98% (active) in experiment [1] (setting [8]); 92% (active) in experiment [1] (at 50.0 µM); 78% (active) in experiment [2] (setting [7]); 99% (active) in experiment [2] (setting [8]); 93.5% (active) in experiment [2] (at 50.0 µM). Further, the growth inhibition in experiment [3] (setting [7]) was 99% (active); in experiment [3] (setting [8]), 99% (active); in experiment [3] (at 50.0 µM), 93.8% (active); in experiment [4] (setting [7]) it was 80% (active); in experiment [4] (setting [8]), 99% (active); in experiment [4] (at 50.0 µM), 92.6% (active). The growth inhibition in experiment [5] (setting [7]) was 98% (active); in experiment [5] (setting [8]), 99% (active); in experiment [5] (at 50.0 µM), 92.2% (active); in experiment [6] (setting [7]), 68%; in experiment [6] (setting [8]) it was 99% (active); in experiment [6] (at 50.0 µM), 92.3% (active).

Turning to `C[C@]12CC[C@H]3[C@@H](CCC4=CC(=O)CC[C@@H]43)[C@@H]1CC[C@@H]2OC(=O)N(CCCl)N=O`, the growth inhibition is 44% in experiment [1] (setting [7]); 95% (active) in experiment [1] (setting [8]); 84.8% (active) in experiment [1] (at 50.0 µM); 43% in experiment [2] (setting [7]); 97% (active) in experiment [2] (setting [8]); 85.3% (active) in experiment [2] (at 50.0 µM). The growth inhibition in experiment [3] (setting [7]) is 67%; in experiment [3] (setting [8]), 97% (active); in experiment [3] (at 50.0 µM) it was 83.2% (active); in experiment [4] (setting [7]), 68%; in experiment [4] (setting [8]), 96% (active); in experiment [4] (at 50.0 µM), 79% (active). Further, the growth inhibition in experiment [5] (setting [7]) is 72% (active); in experiment [5] (setting [8]), 96% (active); in experiment [5] (at 50.0 µM), 85.7% (active); in experiment [6] (setting [7]), 39%; in experiment [6] (setting [8]), 94% (active); in experiment [6] (at 50.0 µM), 85% (active).

As to `O=P(c1cccc(C(F)(F)F)c1)(c1cccc(C(F)(F)F)c1)c1cccc(C(F)(F)F)c1.O=P(c1cccc(C(F)(F)F)c1)(c1cccc(C(F)(F)F)c1)c1cccc(C(F)(F)F)c1.[Cl][Sn]([Cl])([Cl])[Cl]`, the growth inhibition in experiment [1] (setting [7]) is 3%; in experiment [1] (setting [8]) it was 79% (active); in experiment [1] (at 50.0 µM) it was 31.7%; in experiment [2] (setting [7]) it was 3%; in experiment [2] (setting [8]), 83% (active); in experiment [2] (at 50.0 µM) it was 18.5%. Besides, the growth inhibition was 3% in experiment [3] (setting [7]); 79% (active) in experiment [3] (setting [8]); -5.9% in experiment [3] (at 50.0 µM); -10% in experiment [4] (setting [7]); 73% (active) in experiment [4] (setting [8]); 62.8% in experiment [4] (at 50.0 µM). For the same compound, the growth inhibition in experiment [5] (setting [7]) is 4%; in experiment [5] (setting [8]), 89% (active); in experiment [5] (at 50.0 µM) it was 48.8%; in experiment [6] (setting [7]) it was 9%; in experiment [6] (setting [8]), 81% (active); in experiment [6] (at 50.0 µM) it was 61.1%.

Turning to `CCOP(=O)(N=Nc1cccnc1)OCC`, the growth inhibition was -2% in experiment [1] (setting [7]); -17% in experiment [1] (setting [8]); 14% in experiment [1] (at 50.0 µM); 2% in experiment [2] (setting [7]); -10% in experiment [2] (setting [8]); 6.35% in experiment [2] (at 50.0 µM). The growth inhibition in experiment [3] (setting [7]) was -1%; in experiment [3] (setting [8]), -11%; in experiment [3] (at 50.0 µM) it was 5.05%; in experiment [4] (setting [7]), 1%; in experiment [4] (setting [8]), -17%; in experiment [4] (at 50.0 µM), 59.8%. Also, the growth inhibition in experiment [5] (setting [7]) was 1%; in experiment [5] (setting [8]), -3%; in experiment [5] (at 50.0 µM), 20.1%; in experiment [6] (setting [7]), 2%; in experiment [6] (setting [8]) it was -17%; in experiment [6] (at 50.0 µM) it was 39.1%.
